Inconclusive results are not listed. A call without a number means that no potency is given here. Active and inactive are the calls of the source. Calls follow the shape of the dose curve; as a rule, active = well fitted activation curve with a large enough effect; inconclusive = small, poorly fitted or top-dose-only effect; inactive = no such curve, though single readings can be large or run the other way.
assay: qHTS assay for re-activators of p53 using a Luc reporter: Hit Validation; settings: p53-responsive luciferase reporter cells, luminescence, H1299 line expressing heat-sensitive Ala138Val p53; series mostly up to 46.1 µM; also: nearly all actives have a fitted effect of over 75% in size
How it was run: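 Hit confirmation with a 1:5 dilution series, at 37 deg C for 24 hrs, in H1299 cells co-expressing temperature-sensitive p53-A138V and p53-responsive luciferase. Nocodazole served as control; luminescence read after 10 min with detection reagent.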
Potency is read from the fitted curve at half-maximal effect.

Row | SMILES | activation | Potency
1 | COCCSc1nnc(NC(=O)CCS(=O)(=O)c2ccccc2)s1 | -38.9% [at 9.22 µM] (inactive) | 
2 | Clc1cccc(Cl)c1CSc1nnc2ccccn12 |  | inactive
3 | CN(C)CCN(CC1CCCN(Cc2ccccc2F)C1)C(=O)c1ccc(F)cc1 (stereo not drawn) |  | inactive
4 | O=C(NC12CC3CC(CC(C3)C1)C2)c1ccc(-c2cccc(Cl)c2)o1 |  | 23100 nM (active)
5 | N#Cc1cc2c(nc1SCC(=O)Nc1nccs1)CCCCC2 |  | 206 nM (active)
6 | C/C(CC(C)C)=N\NC(=O)Nc1ccccc1 |  | inactive
7 | Cc1cccc(Nc2cc(=O)[nH]c(=O)[nH]2)c1C |  | inactive
8 | CCOc1ccc(NC(=O)/C=C/c2ccccc2)c([N+](=O)[O-])c1 |  | 5170 nM (active)
9 | Cc1ccc(C(=O)N2CC(=O)Nc3ccc(F)cc3C2c2ccc(F)cc2)cc1[N+](=O)[O-] (stereo not drawn) |  | inactive
10 | Cc1ccc(S(=O)(=O)NCC(=O)NCC(=O)N2CCC(C)CC2)cc1 |  | inactive
11 | COC(=O)c1ccc(CSc2nnc(-c3c[nH]c4ccccc34)n2-c2ccccc2)cc1 |  | inactive
12 | Cc1cccc(NC(=O)c2ccccn2)c1C |  | 14600 nM (active)
13 | O=C(Nc1ccccc1Oc1ccccc1)c1cc([N+](=O)[O-])ccc1Cl |  | inactive
14 | ON=C1c2cc(OCCN3CCCCC3)ccc2-c2ccc(OCCN3CCCCC3)cc21 |  | inactive
15 | COC(=O)c1sccc1N/N=C/c1cccc(OC)c1O |  | 146 nM (active)
16 | CC1CC1C(=O)Nc1nc2ccc(S(C)(=O)=O)cc2s1 (stereo not drawn) |  | inactive
17 | O=c1c2ccccc2oc2ccc(-c3ccc4cc[nH]c4c3)cc12 |  | 411 nM (active)
18 | Cc1cccc(-n2nc([N+](=O)[O-])c(=NC3CCN(Cc4ccccc4)CC3)n2O)c1 |  | inactive
19 | CS(=O)(=O)c1ccc2nc(NC(=O)c3ccco3)sc2c1 |  | 14600 nM (active)

Row | SMILES | activation | Potency
20 | COc1ccc(N2CCN(C(=O)COC(=O)c3ccc(OC(F)F)cc3)CC2)cc1 |  | inactive
21 | Cc1ccc(-c2nnc(N(C)C(=O)C3CCCO3)s2)cn1 (stereo not drawn) |  | inactive
22 | COC(=O)c1nn(-c2ccc(-c3ccccc3)cc2)cc1O |  | 92 nM (active)
23 | CN1CCN(C(=O)c2cc3ccccc3cc2O)CC1 |  | inactive
24 | O=C(Nc1ccc(NC(=O)C2CCCCC2)cn1)c1ccco1 |  | 2590 nM (active)
25 | O=C(CCCN1C(=O)/C(=C/c2ccco2)SC1=S)Nc1ccccc1 |  | inactive
26 | O=C(Nc1nc2ccccc2s1)c1ccc2c(c1)OCO2 |  | 206 nM (active)
27 | COc1ccc(CCC(=O)NC(C)C2CCCO2)cc1 (stereo not drawn) |  | inactive
28 | COc1ccc(N2C(=O)CC(Cc3ccc(Br)cc3)C2=O)cc1 (stereo not drawn) |  | inactive
29 | CCC(=O)Nc1ccc2oc(-c3cccc(C)c3)nc2c1 |  | 73.1 nM (active)
30 | c1ccc2cc3c(NCCN4CCOCC4)ccnc3cc2c1 |  | inactive
31 | Cc1cccc(-n2c(C)cc(/C=N\NC(=O)c3cccs3)c2C)c1 |  | 1160 nM (active)
32 | COc1ccc(-c2coc3cc(O[C@@H]4O[C@H](CO)[C@@H](O)[C@H](O)[C@H]4O)ccc3c2=O)cc1 |  | 2910 nM (active)
33 | Cn1cc(Cl)c(C(=O)Nc2nc3ccccc3s2)n1 |  | 231 nM (active)
34 | O=C(NC(=S)NC1CCCCC1)c1ccccc1[N+](=O)[O-] |  | inactive
35 | CCOC(=O)N(Cc1ccccc1)C(C(=O)O)C(C(=O)O)N(Cc1ccccc1)C(=O)OCC (stereo not drawn) |  | inactive
36 | CC1CCC(NC(=O)C2CCN(C(=O)Nc3ccccc3)CC2)CC1 (stereo not drawn) |  | inactive
37 | O=C(Nc1ccc(Cl)cc1)Nc1nnc(SCc2ccccc2)s1 |  | inactive
38 | Cc1ccc2c(c1)CCCN2C(=O)Nc1ccc2c(c1)OCO2 |  | inactive

— PubChem BioAssay AID624305 (National Center for Advancing Translational Sciences (NCATS), 2012)
